# Records with an inconclusive call do not appear. Calls of active or inactive are those of the source. Unless noted, the call rests on the fitted dose curve; in most records, active means well fitted curve in either direction with a large enough effect (not every such curve was filed as active); inconclusive means small, poorly fitted or top-dose-only effect, or another doubt; inactive means flat fitted curve, though single readings scatter.
# How the values were obtained:
# [1] = target: Lysosomal acid glucosylceramidase (Homo sapiens) (UniProt P04062); experiment: Glucocerebrosidase-p2 (AID 348; in the data active means potency below about 10 µM; further: potency means the concentration at half of the fitted maximal effect); conditions: purified GBA, blue fluorogenic substrate, 40 min
# Outline: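 Compounds titrated from 0.6 nM upwards against 0.2 nM enzyme in pH 5.9 citric acid/KH2PO4, taurocholate, tween-20; blue fluorogenic substrate 80 uM, 40 min room temperature, stopped and read Ex 365/Em 440 for AC50.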
# [2] = AP1 Signaling Pathway (AID 357); conditions: ME-180 AP-1-bla reporter, EGF-induced, beta-lactamase ratio, 5 h; at 7.69 µM (top of the series) unless noted;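 further: ME-180 reporter cells stimulated with EGF at its EC50 level; on the % scale 0 is the no-effect control and ±100 the full control effect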
# Outline: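 Cells are seeded overnight, exposed to compound titrations and an EC50 level of EGF for 5 hours at 37 °C, then loaded with CCF4 dye for 2.5 hours. Beta-lactamase activity under the AP-1 element is read as a blue/green ratio.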
# [3] = target: Cytochrome P450 1A2 (Homo sapiens) (UniProt P05177); experiment: p450-cyp1a2 (AID 410; calls by dose curve; further: potency means the concentration at half of the fitted maximal effect;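 on activity change, negative = inhibition: -100% = full effect of reference inhibitor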); conditions: recombinant CYP1A2, luciferin-ME demethylation, luminescence; series mostly up to 57 µM
# Outline: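 Luminescent readout of luciferin formed from Luciferin-ME by human CYP1A2; data normalized against complete inhibition by 57 uM furafylline. Enzyme 20nM, substrate 100uM at Km, 100mM KPO4 buffer, 60 min reaction at room temperature.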
# [4] = Stat Signaling Pathway (AID 446); conditions: ME-180 SIE beta-lactamase reporter, IL-6 stimulated, 5 h; at 7.69 µM (top of the series) unless noted;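 further: ME-180 cervical cancer cells given 40 pM IL-6 alongside compound; SIE-controlled beta-lactamase reporter measured as 460/530 nm FRET emission ratio; on the % scale 0 is the no-effect control and ±100 the full control effect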
# Outline: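 Reporter line: ME-180 cervical carcinoma, SIE-beta-lactamase. Treatment: compound with 40 pM IL-6, 5 hrs, 37 C, in low-serum OPTI-MEM with 10 mM HEPES pH 7.3. Detection: 460/530 nm fluorescence.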
# [5] = target: Glucocorticoid receptor (Homo sapiens) (UniProt P04150); experiment: GR-GFP Redistribution (AID 450;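 active means compounds whose dose series gives a full or clear partial fitted curve of increased nuclear translocation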; further: potency means the concentration at half of the fitted maximal effect); conditions: U2OS GR-GFP nuclear translocation, laser cytometry, 2 h
# [6] = target: Glucocorticoid receptor (Homo sapiens) (UniProt P04150); experiment: GR-EFC Redistribution (AID 451; calls by dose curve; further: potency means the concentration at half of the fitted maximal effect); conditions: CHO-K1 GR-EFC translocation, beta-gal luminescence, 2 h
# Outline: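 CHO-K1 cells stably expressing nuclear-localized β-gal enzyme acceptor and GR fused C-terminally to the enzyme donor fragment; ligand-driven nuclear translocation restores β-gal by complementation. Compounds titrated up to 46 uM final, 2 h at 37 °C; luminescence read.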
# [7] = target: Mitogen-activated protein kinase 10 (Mus musculus) (UniProt Q61831); experiment: JNK3 AlphaScreen Assay (AID 530); conditions: JNK3 lysate, c-Jun phosphorylation; series mostly up to 57.1 µM;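 further: kinase came from lysate of stimulated human HepG2 cells; signal reports phosphorylation of biotinylated GST-cJun 1-79 at Ser73 with 10 µM ATP; on the % scale 0 is the no-effect control and ±100 the full control effect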
# Outline: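 Inhibitors reduce antibody binding to phosphorylated biotin-cJun, lowering AlphaScreen luminescence. Lysates from HepG2 cells pre-activated by IL-1beta plus TNF-alpha supplied JNK3; compounds were titrated.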
# [8] = target: 3',5'-cyclic-AMP phosphodiesterase 4B (Homo sapiens) (UniProt Q07343); experiment: qHTS Assay for Inhibitors of PDE-IV (AID 607; active means well fitted activation curve with a large enough effect in the main read-out, with a control signal flat, not every such curve was filed as active; further: % of control where 0% means no effect); conditions: HEK293 ACTOne CNG channel cells, membrane potential fluorescence; series mostly up to 22.9 µM
# Outline: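 Cell-based read-out of cAMP via a modified cyclic nucleotide-gated channel and membrane potential dye (535/590 nm) in HEK293 cells expressing PDE4 endogenously. Compounds tested up to 22.9 uM final; 100 uM RO 20-1724 reference.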
# [9] = target: Cytochrome P450 3A4 (Homo sapiens) (UniProt P08684); experiment: qHTS Assay for Activators of Cytochrome P450 3A4 (AID 885; active means well fitted curve in the direction sought with a large enough effect; an effect the other way counts as inactive or inconclusive; further: nearly all actives have a fitted effect of over 65% in size); conditions: recombinant CYP3A4, Luciferin-PPXE luminescence, 60 min; series mostly up to 57.1 µM
# Outline: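 Signal was normalized against complete inhibition by 57 uM ketoconazole. The reaction used 20nM CYP3A4 with 25uM Luciferin-PPXE, 10-min compound preincubation and a 60-min NADPH-supported step at RT.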
# [10] = Confirmation and Secondary Assay for Modulators of Hemoglobin Beta Chain Splicing at IVS2 654 locus (AID 910; active means well fitted curve in the direction sought with a large enough effect; an effect the other way counts as inactive or inconclusive;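 further: per-well total GFP intensity by laser scanning cytometry after 2-day treatment; % of control where 0% means no effect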); conditions: HeLa EGFP-654 splicing reporter, GFP fluorescence, 48 h; series mostly up to 38.3 µM
# Outline: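 HeLa cells stably carrying EGFP interrupted by mutant beta-globin IVS2-654 intron (CMV-driven) were treated with compound for 2 days at 37C; corrected splicing was scored as total peak GFP intensity per well (488 nm excitation, 500-520 nm emission).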
# [11] = Confirmation and Secondary Assay for Modulators of Hemoglobin Beta Chain Splicing at IVS2 705 locus (AID 930; active means well fitted curve in the direction sought with a large enough effect; an effect the other way counts as inactive or inconclusive;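 further: HeLa cells stably expressing the EGFP-705 splicing reporter; GFP fluorescence per well restored by corrected splicing of the IVS2-705 intron in EGFP; % of control where 0% means no effect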); conditions: HeLa EGFP-705 splicing reporter, GFP fluorescence, 48 h; series mostly up to 38.3 µM
# Outline: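 HeLa EGFP-705 reporter; 500 cells/well, o/n 37C 5% CO2; cpd 2 d; 488 ex/500-520 em laser scan; total peak GFP intensity/well. Ref: 500 nM […] antisense PNA.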
# [12] = qHTS Assay for Lipid Storage Modulators (AID 1519; calls by dose curve); conditions: Drosophila S3 cells, BODIPY lipid droplet/cell ratio, laser cytometry, cells loaded with oleic acid; for activity change, negative = inhibition: at 57.5 µM (top of the series)
# Outline: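 Cells seeded at 5,000 per well were treated with compounds over a concentration series and loaded with oleic acid (400 uM, as added). Lipid droplet fluorescence (488 nm excitation, 500-530 nm channel) was read by laser-scanning cytometry and normalized to 20 uM Triacsin C.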
# [13] = target: Ubiquitin carboxyl-terminal hydrolase 1 (Homo sapiens) (UniProt O94782); experiment: Inhibitors of USP1/UAF1: Pilot qHTS (AID 504865; active means well fitted curve in the direction sought with a large enough effect; an effect the other way counts as inactive or inconclusive;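 further: rhodamine fluorescence freed from ubiquitin-rhodamine substrate followed over time; top concentration of the series differs between compounds; on the % scale 0 is the no-effect control and ±100 the full control effect; nearly all actives have a fitted effect of over 35% in size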); conditions: purified USP1/UAF1, Ub-rhodamine cleavage fluorescence; series mostly up to 54.9 µM
# Outline: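 Deubiquitinase activity followed as kinetic rhodamine fluorescence release from 150 nM Ub-Rho. 1 nM USP1/UAF1 with compound, after 15 min room-temperature preincubation, in HEPES pH 7.8 buffer containing TCEP, EDTA, BSA and Tween-20.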
# [14] = Primary qHTS for small molecule stabilizers of the endoplasmic reticulum resident proteome: Secreted ER Calcium Modulated Protein (SERCaMP) assay (AID 1508630; active means well fitted curve in the direction sought with a large enough effect; an effect the other way counts as inactive or inconclusive; further: on the % scale 0 is the no-effect control and ±100 the full control effect); conditions: SH-SY5Y GLuc-SERCaMP (Gaussia luciferase released on ER calcium loss) secretion, thapsigargin, luminescence; series mostly up to 38.4 µM
# Outline: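 GLuc-SERCaMP-expressing SH-SY5Y cells, pretreated 16 h with compound, are challenged with thapsigargin to empty ER calcium stores; after 4 h, coelenterazine is added directly to the medium and luminescence is imaged.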
# [15] = target: Cytochrome P450 3A4 (Homo sapiens) (UniProt P08684); experiment: qHTS Assay for Inhibitors and Substrates of Cytochrome P450 3A4 (AID 884; active means well fitted curve in the direction sought with a large enough effect; an effect the other way counts as inactive or inconclusive; further: potency means the concentration at half of the fitted maximal effect; nearly all actives have a fitted effect of over 50% in size); conditions: recombinant CYP3A4, Luciferin-PPXE luminescence; series mostly up to 57.1 µM
# Outline: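 20 nM human CYP3A4 with 25 uM Luciferin-PPXE (at KM) in 200 mM KPO4, preincubated 10 min with compound; NADPH regeneration started a 60 min RT reaction. Luciferin detected by luminescence, normalized to 57 uM ketoconazole as full inhibition.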
# [16] = target: Cytochrome P450 2D6 (Homo sapiens) (UniProt P10635); experiment: qHTS Assay for Inhibitors and Substrates of Cytochrome P450 2D6 (AID 891; active means well fitted curve in the direction sought with a large enough effect; an effect the other way counts as inactive or inconclusive; further: potency means the concentration at half of the fitted maximal effect; nearly all actives have a fitted effect of over 60% in size); conditions: recombinant CYP2D6, luciferin-ME EGE luminescence; series mostly up to 57.1 µM
# Outline: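 Human CYP2D6 (5 nM) with 30 uM Luciferin-ME EGE (at Km) in 100 mM KPO4, compound preincubated 10 min, then NADPH regeneration system for 60 min at room temperature. Luciferin read by luminescence; normalized to 1.43 uM quinidine.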
# [17] = target: Cytochrome P450 2C9 (Homo sapiens) (UniProt P11712); experiment: qHTS Assay for Inhibitors and Substrates of Cytochrome P450 2C9 (AID 883; active means well fitted curve in the direction sought with a large enough effect; an effect the other way counts as inactive or inconclusive; further: on the % scale 0 is the no-effect control and ±100 the full control effect; nearly all actives have a fitted effect of over 60% in size); conditions: recombinant CYP2C9, luciferin-H luminescence, 60 min; series mostly up to 57.1 µM
# Outline: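 Human CYP2C9 (10nM) hydroxylated Luciferin-H (100uM, at its KM) to luciferin in 25mM KPO4. Compound was preincubated 10 min at 37C, then NADPH regeneration started a 60 min reaction at 37C. Luminescence was read after detection reagent, normalized to 57uM sulphaphenazole.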
# [18] = measured here: cell count channel max response
# [19] = measured here: lipid channel max response
# Chain of Lysosomal acid glucosylceramidase (Homo sapiens) (P04062 whole entry, looked up): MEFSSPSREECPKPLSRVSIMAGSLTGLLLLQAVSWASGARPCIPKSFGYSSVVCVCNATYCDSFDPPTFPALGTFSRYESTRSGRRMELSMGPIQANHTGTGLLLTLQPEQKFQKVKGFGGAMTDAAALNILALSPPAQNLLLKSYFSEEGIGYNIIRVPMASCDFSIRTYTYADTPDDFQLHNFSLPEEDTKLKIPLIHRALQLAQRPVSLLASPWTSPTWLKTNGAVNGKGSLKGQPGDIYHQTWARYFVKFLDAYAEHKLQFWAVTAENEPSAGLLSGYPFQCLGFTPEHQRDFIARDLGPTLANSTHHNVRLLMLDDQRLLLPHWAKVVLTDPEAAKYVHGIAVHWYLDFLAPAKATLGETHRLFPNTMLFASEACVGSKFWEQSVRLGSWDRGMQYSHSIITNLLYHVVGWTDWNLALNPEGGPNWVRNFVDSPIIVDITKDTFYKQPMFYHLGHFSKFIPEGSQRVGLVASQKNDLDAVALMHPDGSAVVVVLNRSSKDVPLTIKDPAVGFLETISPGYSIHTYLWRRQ
# Chain of Cytochrome P450 1A2 (Homo sapiens) (P05177 whole entry, looked up): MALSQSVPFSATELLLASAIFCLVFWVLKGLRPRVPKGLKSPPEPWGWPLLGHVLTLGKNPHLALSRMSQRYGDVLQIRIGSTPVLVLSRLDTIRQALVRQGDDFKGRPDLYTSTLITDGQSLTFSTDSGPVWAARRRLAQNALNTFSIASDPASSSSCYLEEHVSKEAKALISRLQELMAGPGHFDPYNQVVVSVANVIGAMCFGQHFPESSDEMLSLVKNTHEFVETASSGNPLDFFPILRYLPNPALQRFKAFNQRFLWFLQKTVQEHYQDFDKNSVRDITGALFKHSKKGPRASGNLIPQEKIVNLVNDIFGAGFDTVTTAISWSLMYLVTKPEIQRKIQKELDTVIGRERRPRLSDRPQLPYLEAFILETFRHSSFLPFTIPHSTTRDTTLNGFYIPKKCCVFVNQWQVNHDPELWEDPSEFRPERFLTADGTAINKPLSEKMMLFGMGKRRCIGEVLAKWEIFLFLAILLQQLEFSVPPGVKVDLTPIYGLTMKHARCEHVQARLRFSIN
# Chain of 3',5'-cyclic-AMP phosphodiesterase 4B (Homo sapiens) (Q07343 whole entry, looked up): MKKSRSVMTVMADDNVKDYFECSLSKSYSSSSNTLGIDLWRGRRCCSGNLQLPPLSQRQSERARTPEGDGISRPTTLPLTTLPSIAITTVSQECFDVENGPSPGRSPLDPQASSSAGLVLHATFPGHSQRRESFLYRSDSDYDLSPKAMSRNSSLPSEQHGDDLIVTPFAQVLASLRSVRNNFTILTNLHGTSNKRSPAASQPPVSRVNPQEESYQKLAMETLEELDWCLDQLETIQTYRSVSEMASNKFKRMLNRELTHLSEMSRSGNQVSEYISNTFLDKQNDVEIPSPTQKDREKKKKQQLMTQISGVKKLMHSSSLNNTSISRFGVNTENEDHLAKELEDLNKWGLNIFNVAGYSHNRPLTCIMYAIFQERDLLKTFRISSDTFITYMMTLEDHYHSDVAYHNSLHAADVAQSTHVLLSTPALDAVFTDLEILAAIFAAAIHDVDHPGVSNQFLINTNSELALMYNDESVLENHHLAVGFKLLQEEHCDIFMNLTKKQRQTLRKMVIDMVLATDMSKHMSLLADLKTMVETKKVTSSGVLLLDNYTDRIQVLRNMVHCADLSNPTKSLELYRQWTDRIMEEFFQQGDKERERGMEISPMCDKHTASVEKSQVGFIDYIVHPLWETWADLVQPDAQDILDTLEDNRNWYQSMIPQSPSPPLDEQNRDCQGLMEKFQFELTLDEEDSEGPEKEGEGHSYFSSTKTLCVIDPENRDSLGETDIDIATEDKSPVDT
# Chain of Glucocorticoid receptor (Homo sapiens) (P04150 whole entry, looked up, the tested form may be a part): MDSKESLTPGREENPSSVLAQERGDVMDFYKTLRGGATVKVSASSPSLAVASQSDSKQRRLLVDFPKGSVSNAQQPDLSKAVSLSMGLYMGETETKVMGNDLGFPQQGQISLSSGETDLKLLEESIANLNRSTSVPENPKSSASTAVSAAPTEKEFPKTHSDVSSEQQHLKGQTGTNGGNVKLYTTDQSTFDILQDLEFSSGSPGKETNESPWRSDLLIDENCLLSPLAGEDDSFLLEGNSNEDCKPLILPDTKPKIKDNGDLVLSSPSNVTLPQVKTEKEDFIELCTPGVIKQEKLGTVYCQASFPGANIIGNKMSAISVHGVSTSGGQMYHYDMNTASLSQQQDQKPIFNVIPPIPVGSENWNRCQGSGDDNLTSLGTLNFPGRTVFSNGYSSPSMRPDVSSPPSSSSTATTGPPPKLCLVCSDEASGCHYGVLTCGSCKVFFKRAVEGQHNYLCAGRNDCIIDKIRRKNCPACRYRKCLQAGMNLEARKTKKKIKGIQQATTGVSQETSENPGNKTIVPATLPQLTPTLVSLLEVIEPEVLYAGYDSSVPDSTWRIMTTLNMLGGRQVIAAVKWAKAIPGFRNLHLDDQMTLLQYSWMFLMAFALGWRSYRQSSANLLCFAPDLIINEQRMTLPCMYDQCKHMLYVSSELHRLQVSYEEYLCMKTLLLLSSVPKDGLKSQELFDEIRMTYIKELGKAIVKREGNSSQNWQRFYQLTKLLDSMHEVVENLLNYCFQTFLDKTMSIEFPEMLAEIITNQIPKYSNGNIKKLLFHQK
# Chain of Cytochrome P450 3A4 (Homo sapiens) (P08684 whole entry, looked up): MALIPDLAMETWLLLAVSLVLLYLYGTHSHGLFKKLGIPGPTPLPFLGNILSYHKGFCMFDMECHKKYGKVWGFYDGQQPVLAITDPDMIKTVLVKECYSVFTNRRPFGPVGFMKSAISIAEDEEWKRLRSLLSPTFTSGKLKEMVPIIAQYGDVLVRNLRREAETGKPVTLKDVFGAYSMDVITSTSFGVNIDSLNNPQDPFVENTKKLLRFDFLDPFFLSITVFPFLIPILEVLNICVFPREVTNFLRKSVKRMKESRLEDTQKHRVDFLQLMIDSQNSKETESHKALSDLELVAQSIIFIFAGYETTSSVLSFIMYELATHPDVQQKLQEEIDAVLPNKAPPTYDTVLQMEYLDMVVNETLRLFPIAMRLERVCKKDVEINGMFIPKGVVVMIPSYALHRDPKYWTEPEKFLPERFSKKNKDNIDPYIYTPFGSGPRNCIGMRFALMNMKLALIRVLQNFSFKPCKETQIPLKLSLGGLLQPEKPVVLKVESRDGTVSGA
# Chain of Ubiquitin carboxyl-terminal hydrolase 1 (Homo sapiens) (O94782 whole entry, looked up): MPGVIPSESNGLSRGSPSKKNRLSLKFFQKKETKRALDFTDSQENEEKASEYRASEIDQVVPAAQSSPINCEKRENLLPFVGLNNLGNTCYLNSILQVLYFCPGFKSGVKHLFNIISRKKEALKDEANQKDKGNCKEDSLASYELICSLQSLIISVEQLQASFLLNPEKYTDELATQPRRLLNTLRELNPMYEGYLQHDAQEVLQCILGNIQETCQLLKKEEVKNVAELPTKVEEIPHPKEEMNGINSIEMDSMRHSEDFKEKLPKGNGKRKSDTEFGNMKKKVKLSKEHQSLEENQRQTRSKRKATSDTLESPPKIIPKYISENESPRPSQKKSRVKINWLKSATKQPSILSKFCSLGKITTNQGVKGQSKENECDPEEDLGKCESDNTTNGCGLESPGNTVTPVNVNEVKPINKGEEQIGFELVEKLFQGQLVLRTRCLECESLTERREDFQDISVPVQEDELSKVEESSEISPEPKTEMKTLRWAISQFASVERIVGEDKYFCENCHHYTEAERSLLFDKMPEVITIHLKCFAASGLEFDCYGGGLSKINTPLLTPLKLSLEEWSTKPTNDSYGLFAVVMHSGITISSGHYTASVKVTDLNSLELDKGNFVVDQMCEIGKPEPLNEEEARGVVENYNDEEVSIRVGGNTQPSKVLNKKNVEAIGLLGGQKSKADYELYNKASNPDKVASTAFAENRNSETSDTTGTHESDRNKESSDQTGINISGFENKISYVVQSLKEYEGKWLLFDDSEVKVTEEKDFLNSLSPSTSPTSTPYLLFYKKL
# Chain of Cytochrome P450 2D6 (Homo sapiens) (P10635 whole entry, looked up): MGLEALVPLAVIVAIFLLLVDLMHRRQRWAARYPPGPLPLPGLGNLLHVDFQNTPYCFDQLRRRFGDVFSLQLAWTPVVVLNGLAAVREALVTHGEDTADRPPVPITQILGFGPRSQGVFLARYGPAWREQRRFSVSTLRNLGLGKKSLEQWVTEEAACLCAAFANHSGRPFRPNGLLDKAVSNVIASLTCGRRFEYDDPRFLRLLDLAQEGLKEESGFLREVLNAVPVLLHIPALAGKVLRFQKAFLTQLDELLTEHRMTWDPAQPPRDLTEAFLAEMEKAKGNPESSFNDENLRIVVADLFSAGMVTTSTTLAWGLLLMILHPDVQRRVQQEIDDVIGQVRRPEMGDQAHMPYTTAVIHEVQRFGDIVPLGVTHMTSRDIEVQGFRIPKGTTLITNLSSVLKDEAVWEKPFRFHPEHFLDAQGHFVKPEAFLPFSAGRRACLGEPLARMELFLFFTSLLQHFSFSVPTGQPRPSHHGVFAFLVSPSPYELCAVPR
# Chain of Cytochrome P450 2C9 (Homo sapiens) (P11712 whole entry, looked up): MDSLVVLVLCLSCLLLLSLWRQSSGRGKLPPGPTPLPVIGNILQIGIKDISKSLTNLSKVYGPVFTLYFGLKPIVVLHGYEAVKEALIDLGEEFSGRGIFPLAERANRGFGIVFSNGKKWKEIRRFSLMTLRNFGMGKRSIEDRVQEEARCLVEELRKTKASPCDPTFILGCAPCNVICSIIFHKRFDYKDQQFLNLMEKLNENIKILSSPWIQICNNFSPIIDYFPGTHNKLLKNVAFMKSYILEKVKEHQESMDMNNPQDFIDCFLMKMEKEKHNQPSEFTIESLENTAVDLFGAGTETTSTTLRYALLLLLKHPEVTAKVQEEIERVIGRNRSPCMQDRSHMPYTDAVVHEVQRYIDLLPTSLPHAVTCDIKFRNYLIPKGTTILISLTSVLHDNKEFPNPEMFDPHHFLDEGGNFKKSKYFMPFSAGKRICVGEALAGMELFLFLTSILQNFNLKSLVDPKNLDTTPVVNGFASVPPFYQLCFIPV
SMILES,Potency [1],"activity change, negative = inhibition [2]",Potency [3],"activity, negative = inhibition [4]",Potency [5],Potency [6],Potency [7],Potency [8],Potency [9],Potency [10],outcome [11],"activity change, negative = inhibition [12]","max response [12, 18] [%]","max response [12, 19] [%]",Potency [13],outcome [14],Potency [15],Potency [16],Potency [17]
CN(C)Cc1ccccc1-c1cncnc1NCc1cccs1,> 11.4 µM (inactive),8.74% (inactive),25.1 µM (active),-5.04% (inactive),> 46 µM (inactive),> 46 µM (inactive),inactive,inactive,inactive,inactive,inactive,5.02% (inactive),16.5,25.4,inactive,inactive,,,
CC(=O)N1CCC2(CCN(Cc3ccccc3)CC2)CC1,> 11.4 µM (inactive),-7.18% (inactive),inactive,-5.27% (inactive),,> 46 µM (inactive),inactive,inactive,,,,-3.2% (inactive),-4.28,-4.62,,inactive,,,
CN(C)Cc1ccccc1-c1cncnc1NCc1cccnc1,> 11.4 µM (inactive),-0.642% (inactive),12.6 µM (active),9.42% (inactive),> 46 µM (inactive),> 46 µM (inactive),inactive,inactive,inactive,inactive,inactive,2.08% (inactive),3.75,4.73,inactive,inactive,1.58 µM (active),6.31 µM (active),
O=C(Nc1cccc(F)c1)N1CC2(CCN(C(=O)c3cc(C(F)(F)F)cc(C(F)(F)F)c3)CC2)C1,> 11.4 µM (inactive),-25.3% (inactive),inactive,-22% (inactive),,> 46 µM (inactive),inactive,inactive,inactive,,,7.3% (inactive),16.9,27.5,,inactive,,,inactive
COCC(=O)N1CCC2(CCCN(Cc3ccccc3OC)C2)CC1,> 11.4 µM (inactive),-2.02% (inactive),inactive,10.7% (inactive),,> 46 µM (inactive),inactive,inactive,,,,-6.35% (inactive),2.52,0.269,,inactive,,,
CC(C)CN1CCC2(CC1)CCN(C(=O)c1cccn1C)CC2,> 11.4 µM (inactive),-13.5% (inactive),inactive,-4.86% (inactive),,> 46 µM (inactive),inactive,inactive,,,,0.342% (inactive),-5.62,-4.46,,inactive,,,
COc1ccccc1CN1CCC2(CC1)CCN(C(=O)c1ccco1)CC2,> 11.4 µM (inactive),-17.3% (inactive),inactive,-4.26% (inactive),,> 46 µM (inactive),inactive,inactive,,,,3.05% (inactive),1.79,7.5,,inactive,,,
